# Reference: PubChem BioAssay
# Unmarked numbers belong to inactive results. Where a call stands in place of a potency, no number is given. For some assays here: Potency and affinity values are given separately. Active and inactive are the calls of the source. Unless noted, the rule behind the calls is not given here.
# Legend:
# [1] = antimalarial activity against Dd2 strain (AID 2302;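 active = growth inhibition above 50% at the single 2 µM test dose, taken to imply half-maximal potency below 2 µM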); conditions: P. falciparum Dd2 in RBCs, LDH growth readout, 72 h; at 2 µM; active compounds read high
# [2] = human hepatoma cell viability loss – ATP luminescence, cytotoxicity control for P. falciparum antimalarial project, primary screen (AID 2303;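 active = inhibition above 50%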); conditions: HepG2 viability, 24-48 h, at 10 µM, active compounds read high
# [3] = molecular target: L-lactate dehydrogenase (Plasmodium falciparum (isolate CDC / Honduras)) (UniProt Q27743); assay: PfLDH activity inhibition – cell lysate, 3D7 strain, counter-screen for P. falciparum growth inhibition project (AID 2304); conditions: P. falciparum 3D7 crude extract, LDH APAD/NBT absorbance; at 2 µM; active compounds read high
# L-lactate dehydrogenase (Plasmodium falciparum (isolate CDC / Honduras)), sequence (Q27743 whole entry, looked up): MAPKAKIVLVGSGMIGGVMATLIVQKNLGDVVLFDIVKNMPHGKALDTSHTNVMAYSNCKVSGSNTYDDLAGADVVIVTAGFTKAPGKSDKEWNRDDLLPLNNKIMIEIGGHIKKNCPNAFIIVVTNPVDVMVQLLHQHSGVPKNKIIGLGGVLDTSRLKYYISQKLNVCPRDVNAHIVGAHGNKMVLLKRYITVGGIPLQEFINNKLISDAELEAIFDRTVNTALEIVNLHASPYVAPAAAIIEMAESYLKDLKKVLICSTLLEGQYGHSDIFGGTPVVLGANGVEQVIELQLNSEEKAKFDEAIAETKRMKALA
# [4] = inhibition of 3D7 malaria parasite growth – strain 3D7 (AID 2306); conditions: P. falciparum 3D7 erythrocytic growth, LDH absorbance, 72 h; at 2 µM; active compounds read high
# [5] = molecular target: Calcium-dependent protein kinase 1 (Plasmodium falciparum (isolate 3D7)) (UniProt P62344); assay: PfCDPK1 kinase inhibitors, biochemical, TCAMS library (AID 1159585; cut-off not given, nearly all actives have IC50 up to about 0.98 µM;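 note: inhibitors leave more ATP so luminescence rises with inhibition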); conditions: recombinant PfCDPK1, Kinase-Glo ATP depletion luminescence
# Calcium-dependent protein kinase 1 (Plasmodium falciparum (isolate 3D7)), sequence (P62344 whole entry, looked up): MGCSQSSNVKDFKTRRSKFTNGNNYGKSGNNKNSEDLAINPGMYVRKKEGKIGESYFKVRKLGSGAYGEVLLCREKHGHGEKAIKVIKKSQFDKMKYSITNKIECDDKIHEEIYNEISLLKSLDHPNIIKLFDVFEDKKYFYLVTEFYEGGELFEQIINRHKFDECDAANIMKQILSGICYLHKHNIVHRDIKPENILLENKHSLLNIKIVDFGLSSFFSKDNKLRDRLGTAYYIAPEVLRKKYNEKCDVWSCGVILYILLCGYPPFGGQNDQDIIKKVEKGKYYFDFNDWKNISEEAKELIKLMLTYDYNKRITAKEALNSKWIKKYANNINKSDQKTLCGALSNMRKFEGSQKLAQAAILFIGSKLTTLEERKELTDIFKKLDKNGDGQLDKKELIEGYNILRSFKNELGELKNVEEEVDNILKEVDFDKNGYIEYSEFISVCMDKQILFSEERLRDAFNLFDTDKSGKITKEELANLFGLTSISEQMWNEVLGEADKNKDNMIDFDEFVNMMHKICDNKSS
# [6] = molecular target: Plasmodium falciparum protein kinase 6 (PK6, PF3D7_1337100) (UniProt Q8IDW1); assay: PfPK6 kinase inhibitors, biochemical, TCAMS library (AID 1159586); conditions: recombinant PfPK6, Kinase-Glo ATP depletion luminescence
# Plasmodium falciparum protein kinase 6 (PK6, PF3D7_1337100), sequence (Q8IDW1 1-305): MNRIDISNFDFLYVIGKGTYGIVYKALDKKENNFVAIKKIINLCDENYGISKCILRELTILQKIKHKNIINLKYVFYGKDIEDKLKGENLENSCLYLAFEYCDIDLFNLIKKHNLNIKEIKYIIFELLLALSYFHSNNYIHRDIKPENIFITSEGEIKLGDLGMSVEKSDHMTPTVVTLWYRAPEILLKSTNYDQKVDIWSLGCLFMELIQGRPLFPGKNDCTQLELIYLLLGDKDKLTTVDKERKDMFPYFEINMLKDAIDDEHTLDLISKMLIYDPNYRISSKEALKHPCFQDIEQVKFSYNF
# [7] = molecular target: Protein kinase 7 (PK7), Plasmodium falciparum 3D7 (PF3D7_0213400) (UniProt Q7YTF7); assay: inhibition of Plasmodium PK7 catalytic activity – biochemical, TCAMS antimalarial set, Kinase-Glo luminescence (AID 1159587); conditions: recombinant PfPK7, Kinase-Glo ATP depletion luminescence
# Protein kinase 7 (PK7), Plasmodium falciparum 3D7 (PF3D7_0213400), sequence (Q7YTF7 1-343): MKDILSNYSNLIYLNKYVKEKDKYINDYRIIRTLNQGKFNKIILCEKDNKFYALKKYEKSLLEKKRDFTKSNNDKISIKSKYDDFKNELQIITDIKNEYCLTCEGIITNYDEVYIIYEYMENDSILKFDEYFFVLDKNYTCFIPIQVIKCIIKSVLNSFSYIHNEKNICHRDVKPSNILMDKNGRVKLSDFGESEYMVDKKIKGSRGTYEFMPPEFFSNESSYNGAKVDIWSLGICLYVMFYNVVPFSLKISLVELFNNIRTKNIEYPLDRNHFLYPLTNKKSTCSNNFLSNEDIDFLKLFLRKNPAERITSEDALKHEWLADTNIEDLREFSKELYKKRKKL
# [8] = molecular target: Calcium-dependent protein kinase 4 (Plasmodium falciparum (isolate 3D7)) (UniProt Q8IBS5); assay: PfCDPK4 kinase inhibitors, biochemical, TCAMS library (AID 1159588; cut-off not given, nearly all actives have IC50 up to about 0.91 µM); conditions: recombinant PfCDPK4, Kinase-Glo ATP depletion luminescence
# Calcium-dependent protein kinase 4 (Plasmodium falciparum (isolate 3D7)), sequence (Q8IBS5 whole entry, looked up): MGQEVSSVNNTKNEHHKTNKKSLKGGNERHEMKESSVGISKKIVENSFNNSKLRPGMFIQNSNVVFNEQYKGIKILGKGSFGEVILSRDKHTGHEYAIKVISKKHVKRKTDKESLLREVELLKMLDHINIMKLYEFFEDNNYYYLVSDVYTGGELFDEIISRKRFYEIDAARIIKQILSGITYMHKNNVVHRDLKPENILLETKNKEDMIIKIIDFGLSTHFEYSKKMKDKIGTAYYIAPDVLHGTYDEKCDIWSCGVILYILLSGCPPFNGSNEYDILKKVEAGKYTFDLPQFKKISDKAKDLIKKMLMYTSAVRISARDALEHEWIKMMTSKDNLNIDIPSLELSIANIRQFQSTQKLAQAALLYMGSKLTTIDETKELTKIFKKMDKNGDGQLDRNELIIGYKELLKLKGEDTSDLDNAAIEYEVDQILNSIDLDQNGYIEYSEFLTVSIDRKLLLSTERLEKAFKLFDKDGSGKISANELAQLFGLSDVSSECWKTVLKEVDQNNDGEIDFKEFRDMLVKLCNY
SMILES,growth inhibition [1],inhibition [2],inhibition [3] [%],growth inhibition [4],outcome [5],outcome [6],outcome [7],outcome [8]
COc1cc(C)ccc1N1CCN(CCCCNC(=O)c2ccc(NC(=O)c3ccc(Cl)cc3)cc2)CC1,31%,30%,4,99% (active),inactive,inactive,inactive,inactive
COc1cccc(C(=O)Nc2sc3c(c2C(N)=O)CCCC3)c1OC,8%,6%,-2,99% (active),inactive,inactive,inactive,inactive
Cc1ccc(NC(=O)c2cc(Br)cc(N3CCCN(C)CC3)c2)cc1F,1%,15%,-2,87% (active),inactive,inactive,inactive,inactive
O=C(/C=C/c1ccc([N+](=O)[O-])cc1)N1CCC(NS(=O)(=O)c2cccc(C(F)(F)F)c2)CC1,8%,-2%,-1,94% (active),inactive,inactive,inactive,inactive
O=C(Nc1cccc(F)c1)NC1CCN(CCCCCNC(=O)[C@@H]2C[C@H]2c2ccc(Cl)c(Cl)c2)CC1,12%,41%,4,101% (active),inactive,inactive,inactive,inactive
CCOc1cc(CC)ccc1C1CCN(CCCCNC(=O)c2ccc(NC(=O)c3ccc(C#N)cc3)cc2)CC1,50% (active),55% (active),-1,91% (active),inactive,inactive,inactive,inactive
CC[C@H](C)CNC(=O)c1cncc(-c2ccc(CNCCCc3ccccc3)cc2)c1,99% (active),19%,-2,101% (active),inactive,inactive,inactive,inactive
CNC(=O)Cc1ccc(C(=O)Nc2cccc(-c3cccc(-c4nc5ccc(C(F)(F)F)cc5[nH]4)c3)c2)cc1,37%,40%,5,95% (active),inactive,inactive,inactive,inactive
CN(C)CCN(C)Cc1cccc(-c2cccc(NC(=O)c3cccc(C#N)c3)c2)c1,10%,-4%,-1,92% (active),inactive,inactive,inactive,inactive
Cc1noc(C)c1-c1cccc(CNCc2ccc(-c3ccc(-c4nc5ccc(F)cc5[nH]4)cc3)cc2)c1,92% (active),23%,4,102% (active),inactive,inactive,inactive,inactive
Cc1cc(N)c2cc(NC(=O)c3cc(C(F)(F)F)cc(C(F)(F)F)c3)ccc2n1,99% (active),100% (active),5,102% (active),inactive,inactive,inactive,inactive
CC(C)Cn1cc(C2CCN(CCN3CCC(CNC(=O)c4ccc(-c5ccc(C(F)(F)F)cc5)cc4)CC3)CC2)c2ccccc21,87% (active),100% (active),0,101% (active),inactive,inactive,inactive,inactive
Cc1ccc2[nH]c3c(c2c1)CC(C(=O)NCCC(C)C)NC31CCN(Cc2ccccc2)CC1 (stereo not given),50% (active),15%,6,95% (active),inactive,inactive,inactive,inactive
CCOc1ccc(CCC(=O)O)cc1OCC,-3%,60% (active),6,94% (active),inactive,inactive,inactive,inactive
CCCCCCCCc1c(C)[nH]c(C)c(I)c1=O,77% (active),5%,4,91% (active),inactive,inactive,inactive,inactive
CCOC(=O)NC1=NC(C)(C)N(OCc2cccc3c2ccc2ccccc23)C(NC(=O)OCC)=N1,3%,3%,4,98% (active),inactive,inactive,inactive,inactive
COc1ccc(-c2ccc(CNC(=O)c3ccc(Cl)cc3)c(F)c2)cc1CN1CCCN(C)CC1,48%,25%,-5,99% (active),inactive,inactive,inactive,inactive
O=C(NC1CCN(c2ccnc3cc(Cl)ccc23)C1)c1ccccc1F (stereo not given),71% (active),8%,4,101% (active),inactive,inactive,inactive,inactive
CCCNCc1ccc(-c2ccc(CN(CCOC)C(=O)c3ccc([N+](=O)[O-])c(C)c3)cc2)nc1,23%,2%,1,97% (active),inactive,inactive,inactive,inactive
COC(=O)C(C)NCC(=O)c1ccccc1 (stereo not given),23%,5%,4,97% (active),inactive,inactive,inactive,inactive

SMILES,growth inhibition [1],inhibition [2],inhibition [3] [%],growth inhibition [4],outcome [5],outcome [6],outcome [7],outcome [8]
CCc1ccc(-c2nc3cc(NC(=O)c4ccc([N+](=O)[O-])o4)ccc3o2)cc1,80% (active),4%,3,97% (active),inactive,inactive,inactive,inactive
Cc1ccc(-c2nc3ccccc3o2)cc1NCc1cc(Cc2ccccc2)ccc1O,50% (active),45%,-4,82% (active),inactive,inactive,inactive,inactive
CCc1ccc2c(c1O)CCN(C)C2Cc1ccccc1Cl (stereo not given),99% (active),13%,-3,99% (active),inactive,inactive,inactive,inactive
CC(C)(C)c1ccc(CNC(=O)c2cc(CNC3CCNC3)ccc2O)cc1 (stereo not given),1%,0%,-6,94% (active),inactive,inactive,inactive,inactive
CN1CCN(CCCN(Cc2ccc(-c3cccc(CNCc4ccc5c(c4)OCO5)c3)cc2)C(=O)NC2CCCCC2)CC1,92% (active),31%,4,95% (active),inactive,inactive,inactive,inactive
Clc1cccc(C23N=C(Nc4nc5ccccc5[nH]4)NC2(c2ccccc2)NC(Nc2nc4ccccc4[nH]2)=N3)c1 (stereo not given),88% (active),-3%,-3,85% (active),inactive,inactive,inactive,inactive
O=C(Nc1ccccc1C(F)(F)F)Nc1nn(Cc2c(F)cccc2Cl)cc1Br,86% (active),-15%,-8,100% (active),inactive,inactive,inactive,inactive
O=c1cc(N2CCNCC2)c(Cl)nn1Cc1ccc(NS(=O)(=O)c2ccc(Oc3ccccc3)cc2)cc1,-5%,3%,-6,102% (active),inactive,inactive,inactive,inactive
Cc1cnc2cc3c(cc2c1N1CCN(C)CC1)NCC3,69% (active),12%,3,102% (active),inactive,inactive,inactive,inactive
CCC(C)NC(=O)Nc1ccc(-c2cccc(-c3nc4ccccc4[nH]3)c2)cc1 (stereo not given),37%,41%,7,94% (active),inactive,inactive,inactive,inactive
COc1ccccc1C(=O)Nc1ccc(Nc2nc(C)cc(N(C)C)n2)cc1,76% (active),1%,3,100% (active),inactive,inactive,inactive,inactive
CCOC(=O)C1CCN(CCCNC(=O)/C(=C/C=C/c2cc3cc(Cl)c(Cl)cc3[nH]2)OC)CC1,78% (active),23%,-6,87% (active),inactive,inactive,inactive,inactive
CC(=O)Nc1cc(C(=O)Nc2ccc(C3=NCCN3)cc2)ccc1C(=O)Nc1ccc(C2=NCCN2)cc1,92% (active),12%,-3,96% (active),inactive,inactive,inactive,inactive
COC(=O)c1cccc(CNCc2ccc(-c3cccc(-c4nc5c(C)cccc5[nH]4)c3)cc2)c1,84% (active),-7%,7,102% (active),inactive,inactive,inactive,inactive
O=c1cc(NCCC(CNCCc2ccccc2)NCc2cc(Br)cc(Br)c2)[nH]c2ccccc12 (stereo not given),47%,3%,-6,98% (active),inactive,inactive,inactive,inactive
Cc1ccccc1C1CCN(C2CCC(NC(=O)c3cc(-c4ccc(Cl)cc4)cs3)CC2)CC1 (stereo not given),100% (active),99% (active),-2,101% (active),inactive,inactive,inactive,inactive
FC(F)(F)c1ccc(CNCC2CCN(Cc3ccc4c(c3)OCO4)CC2)cc1,12%,27%,-5,80% (active),inactive,inactive,inactive,inactive
Cn1nccc1C(=O)NCCNCc1ccc(-c2ccc(-c3nc4ccc(F)cc4[nH]3)cc2)cc1,98% (active),28%,-5,101% (active),inactive,inactive,inactive,inactive
CN1CCC(N(Cc2ccc(-c3ccc(Cl)cc3)cc2)C(=O)Cn2c(CCc3cccc(F)c3F)cc(=O)c3ccccc32)CC1,88% (active),93% (active),-3,97% (active),inactive,inactive,inactive,inactive
N#Cc1cccc(NC(=O)Nc2ccc3c(c2)CCN(C2CCC2)CC3)c1,26%,22%,-3,91% (active),inactive,inactive,inactive,inactive
